{
  "source": "PubChem BioAssay AID2284216",
  "about": "(EPA ToxCast)",
  "note": "The source made the active and inactive calls. How the source made its calls: active means hit-call score of the fitted dose curve at least 0.9, where 1 is the maximum; inactive means score below 0.9.",
  "data": [
    {"biological_target": "rat Peripheral Benzodiazepine Receptor (PBR), Tspo (gene 24230) (UniProt P16257)", "sequence (P16257 whole entry, looked up)": "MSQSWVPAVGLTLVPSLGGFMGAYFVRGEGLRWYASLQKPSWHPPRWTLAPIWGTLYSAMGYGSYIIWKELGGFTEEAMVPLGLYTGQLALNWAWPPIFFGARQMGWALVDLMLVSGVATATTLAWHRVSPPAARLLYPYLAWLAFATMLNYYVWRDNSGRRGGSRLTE", "experiment": "ERF_TW_TR_rTSPO: Eurofins (ERF) Radioligand Binding Assay for rat Peripheral Benzodiazepine Receptor (PBR) Antagonism", "procedure": "ERF_TW_TR_rTSPO is a biochemical, single-readout assay that uses extracted gene-proteins in a cell-free assay. Measurements were taken 0.25 hour after chemical dosing in a 96-well plate. See PBR Rat Binding (Antagonist Radioligand) Assay, Panlabs.ERF_TW_TR_rTSPO is an assay component calculated from the ERF_TW_TR_rTSPO assay. It is designed to measure radioligand binding using a type of binding reporter as detected by scintillation counting with radiometry technology.Data from the assay component ERF_TW_TR_rTSPO was analyzed at the assay endpoint, ERF_TW_TR_rTSPO, in the positive analysis fitting direction relative to DMSO as the negative control and baseline of activity. Using a type of binding reporter, loss-of-signal activity can be used to understand changes in transporter binding as they relate to gene TSPO. To generalize the intended target to other relatable targets, this assay endpoint is annotated to the transporter intended target family, where the subfamily is cholesterol transporter.\nCells are incubated for 15 minutes at room temprature with [3H]PK 11195 (0.2 nM) as lingand.Test Sample Requirements: Minimum for 1) Screen: 60 ul of 10 mM stock -OR- 1 mg (pre-weighed) for 10uM final testing. . 2) Dose Response: 90 ul of 10 mM stock -OR- 1 mg (pre-weighed) for a top concentration at 10uM. .", "values": [
      {"smiles": "O=C(/C=C/c1ccc(O)cc1)CC(=O)/C=C/c1ccc(O)cc1", "AC50": "161 nM (active)"},
      {"smiles": "COc1cc(CCC(=O)CC(=O)CCc2ccc(O)c(OC)c2)ccc1O", "AC50": "2550 nM (active)"}
    ]}
  ]
}
